Laboratory results published in the supplement of paper PMC10849652.
About 7,900 targets were measured; listed, in parts, are those with a hit and a random draw of the rest. About 0.6% of all pairs of compound and target were hits.

Legend:
Assay in all cases: log2 fold change, soluble protein after heating vs DMSO (PISA); higher = thermal stabilisation; K562 cells, 10 uM, 30 min; active = over 0.2 and 3.5 SD of the protein, either way, in both replicates (recomputed)
[1] = compound: C1=CC=C(C=C1)[C@H](COC2=CC3=C(C=C2)NC(=O)N3)NC(=O)C4=CC=CN(C4=O)CC5=CC(=C(C=C5)F)F
How it was run: (§1)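 Values are thermal stability changes relative to control samples and are taken from duplicates. They are stated as log2 fold changes. Before quantification by TMTpro 16plex LC-MS/MS with equalised channel sums, K562 cells at 2×10^6 cells/mL were treated with 10 μM compound for 30 min, heated in aliquots for 3 min across 48°C-58°C, pooled, extracted in PBS with 0.5% NP-40 at 4°C, and centrifuged at 21,000xg for 90 min to give the soluble supernatant.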

[2] = compound: CC1=C(SC2=C1C(=N[C@H](C3=NN=C(N32)C)CC(=O)N)C4=CC=C(C=C4)Cl)C
How it was run: as §1

[3] = compound: CC1=C2C(=CC=C1)N=C(N(C2=O)C3=CC=CC=C3C)CN4C=NC5=C(N=CN=C54)N
How it was run: as §1

[4] = compound: Cc1sc2c(c1C)C(c1ccc(Cl)cc1)=N[C@@H](CC(=O)OC(C)(C)C)c1nnc(C)n1-2
How it was run: as §1

[5] = compound: c1ccc([C@@H]2C[C@H]2NC2CCNCC2)cc1
How it was run: as §1

Measured: log2 fold change

BOP1 (UniProt Q14137)
Chain of UniProt Q14137 (Q14137 whole entry, looked up): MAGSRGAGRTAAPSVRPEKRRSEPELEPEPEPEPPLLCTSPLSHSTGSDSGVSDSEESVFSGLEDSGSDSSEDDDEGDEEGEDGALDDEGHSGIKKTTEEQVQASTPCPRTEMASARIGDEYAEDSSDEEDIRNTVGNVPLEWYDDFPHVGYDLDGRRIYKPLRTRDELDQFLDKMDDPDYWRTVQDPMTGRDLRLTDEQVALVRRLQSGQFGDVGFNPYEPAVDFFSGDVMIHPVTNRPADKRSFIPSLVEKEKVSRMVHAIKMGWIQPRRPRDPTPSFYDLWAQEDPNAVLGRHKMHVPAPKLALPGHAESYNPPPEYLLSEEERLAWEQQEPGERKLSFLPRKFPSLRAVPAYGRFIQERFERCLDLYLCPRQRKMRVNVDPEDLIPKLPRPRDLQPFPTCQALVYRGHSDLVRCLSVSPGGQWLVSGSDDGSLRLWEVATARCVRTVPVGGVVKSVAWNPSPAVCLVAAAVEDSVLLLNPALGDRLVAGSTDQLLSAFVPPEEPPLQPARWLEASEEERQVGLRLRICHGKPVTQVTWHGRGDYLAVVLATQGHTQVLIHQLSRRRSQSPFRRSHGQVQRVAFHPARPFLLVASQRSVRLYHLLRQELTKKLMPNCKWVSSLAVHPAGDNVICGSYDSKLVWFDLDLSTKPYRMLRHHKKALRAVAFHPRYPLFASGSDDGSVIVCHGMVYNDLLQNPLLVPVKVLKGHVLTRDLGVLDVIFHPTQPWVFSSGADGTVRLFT
inactive: [1] 0.096 | [2] -0.099 | [3] 0.01 | [4] -0.036 | [5] -0.01

ATR (UniProt Q13535)
Chain of UniProt Q13535 (Q13535 whole entry, looked up): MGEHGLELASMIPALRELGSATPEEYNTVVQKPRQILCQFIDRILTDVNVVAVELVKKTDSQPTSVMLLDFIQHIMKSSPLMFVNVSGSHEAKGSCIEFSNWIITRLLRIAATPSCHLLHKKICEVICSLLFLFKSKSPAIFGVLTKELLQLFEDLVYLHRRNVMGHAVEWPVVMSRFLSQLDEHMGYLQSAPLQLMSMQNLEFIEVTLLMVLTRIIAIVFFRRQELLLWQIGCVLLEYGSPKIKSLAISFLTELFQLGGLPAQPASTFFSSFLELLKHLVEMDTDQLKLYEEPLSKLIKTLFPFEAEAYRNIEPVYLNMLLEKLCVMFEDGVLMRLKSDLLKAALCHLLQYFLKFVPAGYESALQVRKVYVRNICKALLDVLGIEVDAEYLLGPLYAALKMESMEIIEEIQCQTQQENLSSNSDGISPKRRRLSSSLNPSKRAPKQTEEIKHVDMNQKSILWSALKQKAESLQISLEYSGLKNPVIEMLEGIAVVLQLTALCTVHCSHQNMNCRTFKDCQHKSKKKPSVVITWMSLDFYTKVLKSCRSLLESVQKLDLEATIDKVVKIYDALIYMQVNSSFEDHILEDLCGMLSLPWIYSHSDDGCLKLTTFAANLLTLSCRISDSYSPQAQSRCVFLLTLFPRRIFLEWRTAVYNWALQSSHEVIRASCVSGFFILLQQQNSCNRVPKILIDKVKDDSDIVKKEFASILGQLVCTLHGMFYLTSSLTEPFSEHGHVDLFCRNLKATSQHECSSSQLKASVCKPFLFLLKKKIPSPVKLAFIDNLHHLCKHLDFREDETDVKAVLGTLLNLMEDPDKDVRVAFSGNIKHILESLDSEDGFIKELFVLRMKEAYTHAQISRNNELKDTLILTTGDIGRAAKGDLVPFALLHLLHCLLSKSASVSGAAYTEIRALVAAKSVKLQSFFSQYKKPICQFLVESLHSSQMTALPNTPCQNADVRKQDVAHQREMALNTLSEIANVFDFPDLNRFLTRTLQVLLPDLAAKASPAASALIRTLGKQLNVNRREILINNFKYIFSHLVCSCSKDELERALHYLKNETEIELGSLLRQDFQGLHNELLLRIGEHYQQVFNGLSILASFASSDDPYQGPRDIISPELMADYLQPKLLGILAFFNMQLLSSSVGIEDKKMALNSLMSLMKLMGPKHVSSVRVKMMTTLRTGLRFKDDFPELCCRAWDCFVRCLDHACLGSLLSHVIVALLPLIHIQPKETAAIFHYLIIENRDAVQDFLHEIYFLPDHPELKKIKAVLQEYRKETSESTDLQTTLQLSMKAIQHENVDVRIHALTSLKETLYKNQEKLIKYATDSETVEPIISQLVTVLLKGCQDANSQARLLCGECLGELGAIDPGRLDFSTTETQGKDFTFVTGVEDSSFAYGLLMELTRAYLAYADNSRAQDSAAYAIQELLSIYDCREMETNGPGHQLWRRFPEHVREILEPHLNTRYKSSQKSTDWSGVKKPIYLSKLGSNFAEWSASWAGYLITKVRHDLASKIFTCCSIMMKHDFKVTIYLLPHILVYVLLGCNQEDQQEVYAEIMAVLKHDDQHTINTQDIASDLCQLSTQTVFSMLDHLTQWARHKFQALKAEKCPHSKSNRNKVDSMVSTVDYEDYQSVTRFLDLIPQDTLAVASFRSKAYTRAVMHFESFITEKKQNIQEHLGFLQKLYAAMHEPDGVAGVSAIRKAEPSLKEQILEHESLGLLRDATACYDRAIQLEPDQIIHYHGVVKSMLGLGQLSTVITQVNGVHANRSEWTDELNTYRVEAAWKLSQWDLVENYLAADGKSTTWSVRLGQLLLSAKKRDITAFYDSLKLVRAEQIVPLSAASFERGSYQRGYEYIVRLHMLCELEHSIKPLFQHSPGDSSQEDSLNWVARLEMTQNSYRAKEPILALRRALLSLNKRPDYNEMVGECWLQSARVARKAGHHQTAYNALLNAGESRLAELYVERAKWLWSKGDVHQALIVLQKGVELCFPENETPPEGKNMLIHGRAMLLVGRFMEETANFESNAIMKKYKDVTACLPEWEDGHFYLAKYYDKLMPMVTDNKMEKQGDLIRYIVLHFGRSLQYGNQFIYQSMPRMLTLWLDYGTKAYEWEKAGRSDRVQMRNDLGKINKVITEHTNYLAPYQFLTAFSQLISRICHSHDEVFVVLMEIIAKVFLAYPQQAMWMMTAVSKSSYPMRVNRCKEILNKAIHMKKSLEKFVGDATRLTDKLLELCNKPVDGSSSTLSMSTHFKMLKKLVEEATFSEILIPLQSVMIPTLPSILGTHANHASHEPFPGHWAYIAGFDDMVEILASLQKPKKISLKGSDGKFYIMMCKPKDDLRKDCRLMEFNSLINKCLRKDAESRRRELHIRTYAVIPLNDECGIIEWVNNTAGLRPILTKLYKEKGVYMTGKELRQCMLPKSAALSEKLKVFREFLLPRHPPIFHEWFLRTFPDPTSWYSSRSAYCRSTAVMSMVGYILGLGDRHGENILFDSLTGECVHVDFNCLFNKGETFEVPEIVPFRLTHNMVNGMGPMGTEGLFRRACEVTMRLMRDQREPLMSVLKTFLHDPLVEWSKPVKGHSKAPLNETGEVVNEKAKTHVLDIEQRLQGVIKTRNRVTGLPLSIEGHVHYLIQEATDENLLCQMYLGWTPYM
inactive: [1] -0.045 | [2] 0.025 | [3] 0.107 | [4] -0.022 | [5] -0.079

AMFR (UniProt Q9UKV5)
Chain of UniProt Q9UKV5 (Q9UKV5 whole entry, looked up): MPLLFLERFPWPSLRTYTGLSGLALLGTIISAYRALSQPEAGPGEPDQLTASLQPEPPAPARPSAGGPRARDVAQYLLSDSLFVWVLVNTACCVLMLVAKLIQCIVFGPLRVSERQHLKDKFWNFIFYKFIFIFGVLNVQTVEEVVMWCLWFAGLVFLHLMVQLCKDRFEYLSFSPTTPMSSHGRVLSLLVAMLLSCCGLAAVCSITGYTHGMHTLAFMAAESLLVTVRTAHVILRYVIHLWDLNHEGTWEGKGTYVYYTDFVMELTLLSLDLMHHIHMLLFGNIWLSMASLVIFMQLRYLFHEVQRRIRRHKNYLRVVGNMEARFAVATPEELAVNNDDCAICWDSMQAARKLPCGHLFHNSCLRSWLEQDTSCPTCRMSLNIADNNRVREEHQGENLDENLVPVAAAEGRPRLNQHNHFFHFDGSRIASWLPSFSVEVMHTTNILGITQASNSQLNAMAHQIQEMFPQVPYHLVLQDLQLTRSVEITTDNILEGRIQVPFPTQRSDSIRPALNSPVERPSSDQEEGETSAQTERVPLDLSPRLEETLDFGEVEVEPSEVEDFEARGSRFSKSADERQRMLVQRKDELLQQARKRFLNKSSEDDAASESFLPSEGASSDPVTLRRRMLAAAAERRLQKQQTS
inactive: [1] -0.043 | [2] -0.004 | [3] 0.023 | [4] 0.024 | [5] -0.046
